Measurements as given in PubChem BioAssay AID778 (Sanford-Burnham Center for Chemical Genomics, 2007).
Screen size: about 96,000 compounds; about 20,000 (21%) were called active.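 How the source made its calls: active means CYP2C19 inhibition above a set limit at 5 µM in the primary screen (cut at about 50% in these data); inactive means the rest.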 These entries were drawn from the full list.

What follows are molecules tested against Cytochrome P450 2C19 (Homo sapiens) (UniProt P33261) (assay: blockers of cytochrome P450 2C19 activity – biochemical, luminescence, ADME assay, primary screen (AID 778;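 further: plate controls were negative control wells for no effect and 2.5 mM tranylcypromine positive control for full effect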)). Settings: CYP2C19 Supersomes, luciferin-H EGE luminescence, 30 min; at 5 µM; hits give high values.
Chain of Cytochrome P450 2C19 (Homo sapiens) (P33261 whole entry, looked up): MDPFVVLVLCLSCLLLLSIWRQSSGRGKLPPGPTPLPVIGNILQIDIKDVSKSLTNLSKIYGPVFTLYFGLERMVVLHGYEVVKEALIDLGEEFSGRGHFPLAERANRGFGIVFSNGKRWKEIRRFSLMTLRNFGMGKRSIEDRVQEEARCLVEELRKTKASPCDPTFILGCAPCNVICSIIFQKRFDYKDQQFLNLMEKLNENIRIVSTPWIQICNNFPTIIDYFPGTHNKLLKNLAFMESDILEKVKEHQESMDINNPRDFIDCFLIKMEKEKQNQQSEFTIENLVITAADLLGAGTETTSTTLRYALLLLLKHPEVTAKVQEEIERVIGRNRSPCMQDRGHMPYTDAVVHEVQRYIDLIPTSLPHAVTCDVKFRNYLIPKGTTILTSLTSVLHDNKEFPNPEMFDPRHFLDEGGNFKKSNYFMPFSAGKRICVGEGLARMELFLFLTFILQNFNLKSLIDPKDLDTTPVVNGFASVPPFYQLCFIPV
In the case of `CCOc1ccc(-c2nc(C)sc2CC(=O)O)cc1`, the inhibition is reported as 12.3% (inactive). In the case of `COC(=O)Cn1cc(C(=O)c2cccs2)c2ccccc21`, the inhibition is reported as 26% (inactive). `Cn1c(C(=O)NCCN2CCc3ccccc3C2)cc2c(=O)[nH]c3ccccc3c21` was tested, and the inhibition was 14.8% (inactive). For `COc1ccc(-c2cn(-c3ccc(C)cc3)c(=O)n2CC(=O)Nc2ccc(OC)c(OC)c2)cc1`, the inhibition was 16.2% (inactive). For `CC(C)(C)NC(=O)c1cc(NC(=O)c2ccco2)cc(NC(=O)c2ccco2)c1`, the inhibition was 20.8% (inactive). In the case of `c1ccc2c(c1)OCC(c1nn3cnnc3s1)O2` (stereo unspecified), the inhibition is reported as 74.8% (active). In the case of `CCOC(=O)c1c(C(C#N)C#N)cc(C)nc1C`, the inhibition is reported as -4.1% (inactive). In the case of `COc1ccc(CCNC(=O)CCn2c(=O)oc3ccccc32)cc1OC`, the inhibition is reported as 1.4% (inactive). `O=C(CN1CCOCC1)Nc1c(-c2ccccc2)c2cc(Br)ccc2[nH]c1=O` was tested, and the inhibition was 4.9% (inactive). `O=C1CSC(c2ccc(Cl)cc2)N1` (stereo unspecified) was tested, and the inhibition was 13.7% (inactive). `Cc1cc(=O)[nH]c(SCC(=O)N2c3ccccc3CC2C)n1` (stereo unspecified) was tested, and the inhibition was 1.8% (inactive). In the case of `NC(=O)CSC1=Nc2ccccc2C2=NC(CCC(=O)NCc3ccc(F)cc3)C(=O)N12` (stereo unspecified), the inhibition is reported as 47.9% (inactive). `CCN1CCCC1CNc1ncnc2c1[nH]c1ccc(F)cc12` (stereo unspecified) was tested, and the inhibition was 14.6% (inactive). For `CCOC(=O)c1sc(=S)n2c1[nH]c(=O)c1ccc(C(=O)OC)cc12`, the inhibition was -1.3% (inactive). `COc1ccc(NC(=S)N2N=CCC2c2ccccc2)cc1` (stereo unspecified) was tested, and the inhibition was 41.5% (inactive). With `CSc1nc2nc3c(c(=O)n2[nH]1)CCC3` the inhibition was 4.1% (inactive). With `Cc1c(C(=O)N2CCOCC2)[nH]c2ccc(OCc3ccccc3)cc12` the inhibition was 43.3% (inactive). `Cc1ccc(CCNC(=O)C2CCN(S(=O)(=O)N3CCCC3)CC2)cc1` was tested, and the inhibition was 12.2% (inactive). For `COc1ccc(CNC(=O)C2CCN(S(=O)(=O)N3CCOCC3)CC2)cc1`, the inhibition was -11.9% (inactive). In the case of `CN1/C(=c2/s/c(=C3/C(=O)N(c4ccccc4)NC3=Nc3ccccc3)n(C)c2=O)C(C)(C)c2ccccc21`, the inhibition is reported as 38.5% (inactive). `COc1ccc(CC(=O)Nc2ccc3c(c2)CCC3)cc1S(=O)(=O)N1CCOCC1` was tested, and the inhibition was 54.5% (active). `CC(=O)N1Cc2ccccc2CC1C(=O)O` (stereo unspecified) was tested, and the inhibition was -21.6% (inactive). `CCOC(=O)N1CCN(C(=O)CSc2ccc(Cl)cc2)CC1` was tested, and the inhibition was 71.6% (active). In the case of `CCN(CC)C(=O)CC1(c2ccccc2OC)CCOC(C(C)C)C1` (stereo unspecified), the inhibition is reported as 73.3% (active). For `CN1CCN(CC(=O)Nc2sc3c(c2C#N)CCC(C(C)(C)C)C3)CC1` (stereo unspecified), the inhibition was 26.1% (inactive). `CCn1c(=O)c(=O)n(CC)c2cc(S(=O)(=O)N3CCc4ccccc43)ccc21` was tested, and the inhibition was 91.3% (active). With `Cc1cccc(N2C(=O)C3C(c4ccccc4)OC4(C(=O)c5ccccc5C4=O)C3C2=O)c1` (stereo unspecified) the inhibition was -10.6% (inactive). `O=C1c2cccc3cccc(c23)N1CN1CCN(c2ccccn2)CC1` was tested, and the inhibition was 1.9% (inactive). With `CCNC(=O)NC(=O)C(C)OC(=O)c1cc(S(=O)(=O)N2CCCCCC2)ccc1OC` (stereo unspecified) the inhibition was 66% (active). In the case of `Cc1ccc(S(=O)(=O)c2nc(NCCCn3ccnc3)sc2Cl)cc1`, the inhibition is reported as 99.4% (active). In the case of `O=C(CCCC(=O)N(CC(=O)NC1CCCC1)Cc1ccccc1Cl)Nc1ccccn1`, the inhibition is reported as 77.5% (active). For `COC(=O)c1ccc(C2C3=C(Nc4nnnn42)c2ccccc2OC3)cc1` (stereo unspecified), the inhibition was 98.9% (active). `COC(=O)CN(c1nc(C)c(Cl)c(OC)n1)S(=O)(=O)c1ccc(C)cc1` was tested, and the inhibition was 19.1% (inactive). In the case of `CC(CN1CCCCC1)OC(=O)c1ccccc1Cl` (stereo unspecified), the inhibition is reported as 38.8% (inactive). With `O=C(CC1NCCNC1=O)Nc1ccc(Oc2ccccc2)cc1` (stereo unspecified) the inhibition was -0.6% (inactive). For `COc1cccc(C(=O)NNC(=O)c2ccccc2Br)c1`, the inhibition was 8.8% (inactive). With `CCCCCCSc1nsc(N)n1` the inhibition was 45.3% (inactive). For `COc1ccc(S(=O)(=O)Nc2c(C)n(C)n(-c3ccccc3)c2=O)cc1`, the inhibition was -4.1% (inactive). `Cc1ccc(S(=O)(=O)N(C)CC(=O)N2CCc3ccccc32)cc1` was tested, and the inhibition was 9.1% (inactive). `Cc1cccc(Cn2c(SCCO)nc3c2c(=O)n(C)c(=O)n3C)c1` was tested, and the inhibition was 51.7% (active). In the case of `Cc1nc2ccccc2c(=O)n1CCCn1ccnc1`, the inhibition is reported as 50.8% (active). In the case of `CCC(=O)NC(Nc1cc(C)ccn1)(C(F)(F)F)C(F)(F)F`, the inhibition is reported as 14.8% (inactive). In the case of `COC(=O)c1ccc(NC(=O)Nc2ccc(C)cc2)cc1`, the inhibition is reported as 2.9% (inactive). For `COc1ccc(CCN=C2SCC(=O)N2C)cc1OC`, the inhibition was 88.2% (active). For `O=C(NC1=NCCS1)[C@H](Cc1ccccc1)N1C(=O)c2ccccc2C1=O`, the inhibition was 57.5% (active). In the case of `Cc1cc(C(=O)Nc2c(C)nn(Cc3ccccc3)c2C)on1`, the inhibition is reported as 11.7% (inactive). With `Cc1cccc(N2CCN(Cc3c(C)n(C)n(-c4ccccc4)c3=O)CC2)c1C` the inhibition was 15.2% (inactive). With `O=C(Cn1c(-c2ccc(Cl)cc2)noc1=O)N1CCN(c2ccccc2F)CC1` the inhibition was 12.6% (inactive). For `Cc1cc2nc(C)n(CCCNC(=O)Nc3ccccc3)c2cc1C`, the inhibition was 20.3% (inactive). With `CN(C)c1ccc(-n2cccc2/C=C2/SC(=Nc3ccc(F)cc3)NC2=O)cc1` the inhibition was 2.9% (inactive). With `Cc1nc2ccc(C(=O)O)cc2[nH]1` the inhibition was -2.4% (inactive). For `O=S(=O)(N1CCOCC1)N1CCN(c2ccccc2F)CC1`, the inhibition was 61.1% (active). In the case of `O=C(COc1ccc(Cl)cc1)NCCC1=CCCCC1`, the inhibition is reported as 26.8% (inactive). `O=C(c1cccc2ccccc12)N1CCN(c2ccccc2F)CC1` was tested, and the inhibition was 35.4% (inactive). `CCOC(=O)N1CCN(C(=O)c2cnc3n(c2=O)CCS3)CC1` was tested, and the inhibition was -15.9% (inactive). In the case of `Cc1cccc(NC(=O)c2ccc3ccccc3n2)n1`, the inhibition is reported as 22.7% (inactive). For `C[N+]1(CCNC(=O)/C=N/O)CCCCC1`, the inhibition was 3.7% (inactive). In the case of `O=C(Nc1ccc(Cl)cn1)Nc1cccs1`, the inhibition is reported as 31.4% (inactive). With `Cc1cccc(C(=O)Nc2ccccc2-c2nnn(CC(=O)Nc3ccc4c(c3)OCCO4)n2)c1` the inhibition was -12.5% (inactive). `CC1Cc2ccccc2N1CC(=O)Nc1ccc2c(c1)OC(F)(F)O2` (stereo unspecified) was tested, and the inhibition was 97.3% (active). For `C=CCNc1nc(N)c(C(=C(C#N)C#N)c2ccccc2)s1`, the inhibition was 21.5% (inactive). In the case of `CC(=O)N1CCc2cc(S(=O)(=O)Nc3ccccc3N3CCN(C)CC3)ccc21`, the inhibition is reported as -2.4% (inactive). `O=C(N/N=C/C=C/c1ccccc1)C1CC1(c1ccccc1)c1ccccc1` (stereo unspecified) was tested, and the inhibition was -19.2% (inactive). `CCN(CC)CCn1c(=S)[nH]c2ncccc2c1=O` was tested, and the inhibition was -16.9% (inactive). `C=CCN(C(=O)Nc1ccc2oc(C)nc2c1)c1ccccc1` was tested, and the inhibition was 14.7% (inactive). In the case of `CCC(=O)Nc1ccc(C(=O)CSc2nnc(CNc3ccc(Cl)cc3)o2)cc1OC`, the inhibition is reported as 11% (inactive). In the case of `Cc1ccccc1CSCC(=O)NC(=O)NC(C)(C)C`, the inhibition is reported as 56% (active). With `O=C1CC(c2cccc(F)c2)C2=C(CCCC2=O)N1` (stereo unspecified) the inhibition was 8.1% (inactive). For `C=CCNc1nc(C)nc(OC)n1`, the inhibition was -16.5% (inactive). With `COC(=O)c1ccc(CSc2nncn2C)cc1` the inhibition was 39.9% (inactive). `COC(=O)c1oc2ccc(Br)cc2c1NC(C)=O` was tested, and the inhibition was 14.7% (inactive). In the case of `Cc1cccc(C)c1NC1=NC(=S)N(c2ccc(N(C)C)cc2)C1(C)C`, the inhibition is reported as -1% (inactive). With `Cc1cccc(Cn2c(N3CCN(c4ccccc4)CC3)nc3c2c(=O)n(C)c(=O)n3C)c1` the inhibition was 72.8% (active). In the case of `OC(COc1ccc2c(c1)CCC2)CN1CCN(c2cccc(Cl)c2)CC1` (stereo unspecified), the inhibition is reported as 59.3% (active). `Cc1cc(SCC(=O)c2ccccc2)nc(SCC(=O)c2ccccc2)n1` was tested, and the inhibition was 53.4% (active). In the case of `COC(=O)c1sccc1NC(=O)c1cc(OC)c(OC)c(OC)c1`, the inhibition is reported as 5.1% (inactive). With `CC(=O)Nc1ccccc1OC(=O)N1CCOCC1` the inhibition was 0.3% (inactive). With `CCn1ncc(C2=NOC(C(=O)N3CCN(c4ccccc4)CC3)C2)c1C` (stereo unspecified) the inhibition was -20.9% (inactive). For `NS(=O)(=O)c1ccc(Nc2nc(-c3ccccc3)cs2)cc1`, the inhibition was 28.5% (inactive). For `CC(C)C(C)NC(=O)COc1ncnc2ccccc12` (stereo unspecified), the inhibition was 34.6% (inactive). For `CNC(=O)CSc1nnnn1-c1ccc(C)cc1C`, the inhibition was 49.1% (inactive). In the case of `Cc1ccc2cc(CCNC(=O)c3c(-c4ccccc4Cl)noc3C)c(=O)[nH]c2c1`, the inhibition is reported as 21% (inactive). With `CC(Sc1nncs1)C(=O)NCc1ccc2c(c1)OCO2` (stereo unspecified) the inhibition was 75.7% (active). In the case of `Cc1cc2ccccc2n1CCNC(=O)COc1ccc2ccccc2c1`, the inhibition is reported as 14.5% (inactive). In the case of `CCOc1ccc(C2C(C(=O)O)c3ccccc3C(=O)N2CCN2CCOCC2)cc1` (stereo unspecified), the inhibition is reported as -12.7% (inactive). For `CCc1nc2oc3ccccc3c(=O)c2c(=O)n1Cc1ccc(OC)cc1`, the inhibition was -0.6% (inactive). `Cc1nn(-c2ccccc2)c(CC(C)(C)C(=O)O)c1C(=O)O` was tested, and the inhibition was 7.2% (inactive). In the case of `COc1cc(-c2nc(-c3ccncc3)no2)cc(OC)c1OC`, the inhibition is reported as 83.6% (active). `Cc1cccc(NC(=O)C2CCN(S(=O)(=O)c3cccc4cccnc34)CC2)c1` was tested, and the inhibition was 40.7% (inactive). In the case of `CC(=O)c1sc2nc(SCC(=O)N3CCCCC3)[nH]c(=O)c2c1C`, the inhibition is reported as 15.5% (inactive). `CCOc1ccc(S(=O)(=O)Nc2ccc(S(=O)(=O)Nc3cc(OC)ccc3OC)cc2)cc1` was tested, and the inhibition was 91.8% (active). In the case of `COC(=O)c1c(-c2cccs2)csc1NC(=O)CSc1ncnc2sc(C)c(C)c12`, the inhibition is reported as 16.1% (inactive). `CCCCOc1ccc(NC(=O)CSCC(=O)OCC)cc1` was tested, and the inhibition was 14.3% (inactive). For `O=C(NCc1ccccn1)c1c(O)c2c([nH]c1=O)CCCC2`, the inhibition was 11.7% (inactive). With `CCn1c(SCC(=O)Nc2ccc(OC)c(OC)c2)nnc1-c1c[nH]c2ccccc12` the inhibition was 42.9% (inactive). In the case of `CC1=Nn2c(nnc2-c2ccccc2)SC1`, the inhibition is reported as -2% (inactive). For `CCc1nnc(NC(=O)CCC(=O)NCc2ccccc2OC)s1`, the inhibition was -8% (inactive). `Cc1ccc(-c2ccnc3nc(Sc4ncc(C(F)(F)F)cc4Cl)nn23)cc1` was tested, and the inhibition was 0% (inactive). In the case of `Cc1ccccc1S(=O)(=O)Cc1ccc(C(=O)NCCN2CCCCC2C)o1` (stereo unspecified), the inhibition is reported as 4.1% (inactive). For `COc1ccc(N(CC(=O)NC2CCCCCCC2)S(=O)(=O)c2c(C)nn(C)c2C)cc1`, the inhibition was 42.8% (inactive). In the case of `COc1ccc(/C=C2/S/C(=N/N=C3\CC4CCC3(C)C4(C)C)NC2=O)cc1` (stereo unspecified), the inhibition is reported as -9.6% (inactive).
